Experimental findings from PubChem BioAssay (NCATS) are described below.

Each structure is given as a SMILES string. Inconclusive results are not listed. Unmarked numbers belong to inactive results. The source made the active and inactive calls. Calls follow the shape of the dose curve; as a rule, active = well fitted inhibition curve with a large enough effect; inconclusive = small, poorly fitted or top-dose-only effect; inactive = flat fitted curve, though single readings scatter.

Holding throughout (experiment): Cytotoxic Profiling of Annotated Libraries Using Quantitative High-Throughput Screening (AID 1296008); also: nearly all actives have a fitted effect of over 60% in size
Conditions in all cases: Five cell lines viability, CellTiter-Glo ATP luminescence, 48-72 h; max response: active compounds read low
(In general: ATP-based viability assays read luminescence as a measure of living cells.)

One assay has as its system HEK293. The essentials: (§1)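 Compounds were pin-transferred onto cells and incubated 48 or 72 hr at 37 degree Celsius, 95% humidity. CellTiter-Glo was added, plates sat 10 min at room temperature, then ATP-coupled luminescence was imaged as the viability read-out.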
The subject of the next assay is HaCat. The essentials:
as §1

In another assay the test system is KB-3-1. Summed up:
as §1

The test system of a further assay is NIH3T3. The essentials:
as §1
% is scaled to controls: 0 for no effect and ±100 for the full control effect; potency is read from the fitted curve at half-maximal effect.

As for `Cc1noc(-c2ccc(-c3ccc(CC(=O)O)cc3)cc2)c1NC(=O)O[C@H](C)c1ccccc1`, the max response in the assay on HEK293 is -14%; in the assay on HaCat, -1.06%; with KB-3-1 it was 0.957%.

Consider `O=C(c1cn(Cc2cncn2Cc2ccc(Br)cc2)cc1-c1cccc2ccccc12)N1CCOCC1`, for which the Potency is 0.58 µM (active) with HEK293, 5.8 µM (active) with HaCat, 11.6 µM (active) in the assay on KB-3-1 and 7.31 µM (active) with NIH3T3.

With `C=C(C(=O)O)C1CCC2(C)CCCC(C)(O)C2C1` (stereo not drawn), the max response with HEK293 was -4.4%. For the same compound, the compound was called inactive in the assay on HaCat, in the assay with KB-3-1 and with NIH3T3.

Take `O=C(CC1C(=O)Nc2ccccc21)OC[C@H]1O[C@@H](OCCc2ccc(O)cc2)[C@H](O)[C@@H](O)[C@@H]1O` (stereo partly drawn): the max response with HEK293 is 1.16%; in the assay with HaCat it was -16.5%; in the assay on NIH3T3 it was -0.494%. Moreover, the result with KB-3-1 was inactive.

On to `O=C(COc1cccc2c(=O)[nH]ccc12)c1ccccc1`, for which the max response with HEK293 was -5.18%; with HaCat, -15.5%; in the assay with KB-3-1, 7.28%; with NIH3T3 it was 1.93%.

For the compound `C=C(C)C(=O)OC1C(OC(C)=O)/C(C=O)=C\CC/C(CO)=C/C2OC(=O)C(=C)C21` (stereo not drawn), the Potency with HEK293 is 5.63 µM (active). For the same compound, the max response in the assay with HaCat is -6.21%; in the assay with KB-3-1, -25.3%.

Consider `CC1(C)C=CN2C(=O)C3=CCCN3C(=O)[C@@H]2C[C@@]12Nc1ccccc1C2=O`, for which the max response is -9.52% with HEK293, -4.92% with HaCat and -3.89% in the assay on NIH3T3. For the same compound, in the assay on KB-3-1, the call was inactive.

In the case of `COC(=O)N1CCC(n2ncc3c(N4CCOCC4)nc(-c4ccc(NC(=O)Nc5ccc(CO)cc5)cc4)nc32)CC1`, the Potency with HEK293 was 0.058 µM (active); with HaCat it was 3.66 µM (active); in the assay on KB-3-1, 0.231 µM (active); with NIH3T3, 1.46 µM (active).

For `CCN(CC)Cc1ccc(C(=O)N(CCc2ccccc2OC)[C@@H]2CCNC2)cc1`, the results for the Potency in the assay with HEK293, in the assay with KB-3-1 and in the assay with NIH3T3 were 5.63 µM (active), 3.99 µM (active) and 2.52 µM (active), respectively. In addition, the max response in the assay on HaCat is -4.71%.

For `CC[C@@H](N)CNc1ccnc(-c2cc(-c3cnn(C)c3)ccc2O)n1`, the Potency was 5.17 µM (active) in the assay with HEK293, 5.8 µM (active) in the assay with HaCat, 4.61 µM (active) in the assay on KB-3-1 and 14.6 µM (active) in the assay with NIH3T3.

With `COC(=O)c1c(C)cc(OC(=O)c2c(C)cc(OC)cc2OC)cc1O[C@@H]1O[C@H](CO)[C@@H](O)[C@H](O)[C@H]1O`, the max response with HEK293 was -0.971%; in the assay with HaCat it was -0.836%; in the assay on KB-3-1 it was -1.14%; in the assay on NIH3T3, -1.71%.

Take `Cc1c(CN2CCN(C(=O)C(C)O)CC2)sc2c(N3CCOCC3)nc(-c3cnc(N)nc3)nc12` (stereo not drawn): the Potency in the assay with HEK293 is 0.651 µM (active); in the assay with HaCat, 2.31 µM (active); in the assay with KB-3-1, 0.58 µM (active); with NIH3T3, 1.3 µM (active).

`C[C@@H]1O[C@@H](O[C@H]2[C@H](OC(=O)[C@]34CCC(C)(C)C[C@H]3C3=CCC5[C@@]6(C)C[C@H](O)[C@H](O[C@@H]7O[C@H](CO)[C@@H](O)[C@H](O)[C@H]7O)[C@@](C)(CO)C6[C@H](O)C[C@@]5(C)[C@]3(C)CC4)OC[C@H](O)[C@@H]2O)[C@H](O)[C@H](O)[C@H]1O[C@@H]1OC[C@@H](O)[C@H](O[C@@H]2OC[C@](O)(CO)[C@H]2O)[C@H]1O` (stereo partly drawn): the max response in the assay on HEK293 is -1.81%; with HaCat, -1.17%; in the assay with KB-3-1, 3.08%. Further, the compound was classed as inactive in the assay on NIH3T3.

Turning to `CC(C)(C)c1ccc(S(=O)(=O)NCc2ccc(C(=O)Nc3cccnc3)cc2)cc1`, the Potency in the assay with HEK293 was 0.326 µM (active); in the assay with HaCat, 6.51 µM (active); in the assay on KB-3-1 it was 0.731 µM (active); with NIH3T3, 3.66 µM (active).

For the compound `COC(=O)c1cc(OC)cc(OC)c1C(=O)c1c(OC)cc2c(c1O)C1CCCC(C)(O2)O1` (stereo not drawn), the results for the max response in the assay on HEK293 and in the assay on HaCat were -5.64% and 3.65%, respectively. Besides, the outcome in the assay with KB-3-1 and in the assay on NIH3T3 was inactive.

For `C=CC(=O)Nc1cc(Nc2ncc(Cl)c(-c3c[nH]c4ccccc34)n2)c(OC)cc1N(C)CCN(C)C`, the Potency in the assay on HEK293 is 2.06 µM (active); with HaCat, 0.58 µM (active); with KB-3-1 it was 4.11 µM (active); with NIH3T3, 5.8 µM (active).

Consider `CC1=CC(=O)CC(C)(C)C1CCC(C)O[C@@H]1O[C@H](CO[C@@H]2OC[C@@H](O)[C@H](O)[C@H]2O)[C@@H](O)[C@H](O)[C@H]1O` (stereo partly drawn), for which the max response is -8.79% in the assay with HEK293, 4.17% with HaCat, 1.12% with KB-3-1 and 3.34% with NIH3T3.

Take `CN1c2ccccc2C(=O)N2CCC3c4ccccc4NC3C21` (stereo not drawn): the Potency in the assay on HEK293 was 2.55 µM (active); with HaCat, 2.02 µM (active); in the assay on KB-3-1, 3.6 µM (active); in the assay with NIH3T3, 7.18 µM (active).

Consider `Cc1nc([C@](C)(O)CO)sc1-c1cnc(N)c(O[C@H](C)c2cc(F)ccc2-n2nccn2)c1`, for which the Potency in the assay on HEK293 is 13 µM (active); in the assay with HaCat, 14.6 µM (active); in the assay on KB-3-1 it was 18.4 µM (active); in the assay with NIH3T3 it was 2.06 µM (active).

Consider `CC(=O)OC1C(O)CC2(C)C(CCC(C)C23Cc2c(O)cc(CO)c(C=O)c2O3)C1(C)C` (stereo not drawn), for which the results for the max response in the assay with HEK293, in the assay with HaCat and with KB-3-1 were -11.5%, -3.73% and 6.45%, respectively. The compound was classed as inactive with NIH3T3.
